Source: PubChem
Sampled rows, rich in hits. Any-hit rate of the full collection: about 2.9%.
rCAG RNA binder = binders of r(CAG) RNA repeats, primary screen, biochemical, fluorescence. AID 651821, 2012. r(CAG) RNA repeat, TO-PRO-1 dye displacement fluorescence. inhibition, % at 3 µM. actives 1.3% (n = 370,000);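 active = inhibition above the plate cutoff, the mean of all test compounds on that plate plus 3 SD, cut at about 35% in these data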;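 also: 0% = DMSO alone and 100% = 100 µM mitoxantrone as full dye displacement; higher means more dye released from RNA so lower well fluorescence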
ZTA counter = ZTA (EBV) inhibition in EBNA-1 counter-screen; P03206; ZTA-DNA binding, fluorescence polarization; inhibition, % at 11 µM; actives 0.15% (n = 320,000); in the data active = inhibition above about 33%
Target sequence (P03206 whole entry, looked up): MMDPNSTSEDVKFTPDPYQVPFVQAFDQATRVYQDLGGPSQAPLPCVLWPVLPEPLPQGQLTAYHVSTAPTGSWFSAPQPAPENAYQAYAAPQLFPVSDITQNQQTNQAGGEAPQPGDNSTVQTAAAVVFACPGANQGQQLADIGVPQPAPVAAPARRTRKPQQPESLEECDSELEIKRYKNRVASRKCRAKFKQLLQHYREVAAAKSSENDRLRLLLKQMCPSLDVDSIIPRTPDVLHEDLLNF
EBNA-1 inhibitor = EBNA-1 DNA-binding inhibitors, primary screen, biochemical, fluorescence polarization; inhibition, % at 14.8 µM; actives 0.34% (n = 300,000); in the data active = inhibition above about 28%
PAFAH1B3 FP inh = PAFAH1B3 enzyme inhibitors, primary screen, biochemical, fluorescence polarization, human; inhibition, % at 3.39 µM; actives 0.28% (n = 340,000); recombinant PAFAH1B3, FP-rhodamine probe; Platelet-activating factor acetylhydrolase IB subunit alpha1 (Homo sapiens), Q15102; AID 492972, 2010;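 active = inhibition above the screen-wide average of all tested compounds plus 3 SD, cut at about 25% in these data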;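 also: 0% = enzyme with DMSO only and 100% = wells lacking PAFAH1B3 protein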
Target sequence (Q15102 whole entry, looked up): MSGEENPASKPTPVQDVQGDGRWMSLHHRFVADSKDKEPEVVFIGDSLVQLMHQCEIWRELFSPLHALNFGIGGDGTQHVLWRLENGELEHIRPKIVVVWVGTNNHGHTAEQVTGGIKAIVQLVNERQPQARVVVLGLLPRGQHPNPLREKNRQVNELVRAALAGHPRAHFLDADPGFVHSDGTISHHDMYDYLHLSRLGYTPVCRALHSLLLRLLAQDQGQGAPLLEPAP
PAFAH2 inh = PAFAH2 enzyme inhibitors, primary screen, biochemical, fluorescence polarization, human; Platelet-activating factor acetylhydrolase 2, cytoplasmic (Homo sapiens), Q99487; recombinant PAFAH2, FP-rhodamine activity probe; inhibition, % at 3.39 µM; actives 0.99% (n = 340,000); AID 492956, 2010;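 active = inhibition above the mean over all tested compounds plus 3 SD, cut at about 30% in these data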;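 also: inhibitors block probe labeling of enzyme so polarization drops; 0% = enzyme with DMSO and 100% = wells lacking PAFAH2 protein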
PAFAH1B2 inh = PAFAH1B2 enzyme inhibitors, primary screen, biochemical, fluorescence polarization, human; AID 492953, 2010; actives 1.2% (n = 340,000); inhibition, % at 3.39 µM; Platelet-activating factor acetylhydrolase IB subunit alpha2 (Homo sapiens), P68402; recombinant PAFAH1B2, FP-rhodamine activity probe;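 active = inhibition above the mean of all tested compounds plus 3 SD, cut at about 24% in these data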;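 also: 0% = enzyme with DMSO and 100% = wells lacking PAFAH1B2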
Target sequence (P68402 whole entry, looked up): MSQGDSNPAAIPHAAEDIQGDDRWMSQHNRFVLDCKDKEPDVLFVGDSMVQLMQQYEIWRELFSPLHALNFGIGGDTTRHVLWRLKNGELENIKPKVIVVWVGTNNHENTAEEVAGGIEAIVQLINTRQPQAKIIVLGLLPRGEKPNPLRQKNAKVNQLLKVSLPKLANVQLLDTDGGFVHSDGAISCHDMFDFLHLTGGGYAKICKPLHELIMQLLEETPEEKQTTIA
* marks the source's active call; other numbers are inactive results; . = not tested or not shown; + = active, no number.

SMILES | rCAG RNA binder | ZTA counter | EBNA-1 inhibitor | PAFAH1B3 FP inh | PAFAH2 inh | PAFAH1B2 inh
COC(=O)[C@@]12C[C@@H](CC(=O)NCC3CCCCC3)C(=O)N(Cc3ccco3)C1=CCC(C)(C)C2 | 0.9 | . | . | . | . | .
CC(C)(C)OC(=O)NCc1ccc(CNC(=O)c2[nH]cnc2C(=O)NC2CCN(C(=O)OC(C)(C)C)CC2)cc1 | . | 3.7 | . | -2.5 | -11.4 | 4.7
CN1C(=O)C(CC(=O)Nc2ccc(F)cc2)N(CCCc2ccccc2)C1=S (stereo unspecified) | 3.8 | 5.2 | 8.3 | 1.9 | 1.4 | 27.0*
O=c1c(O)c(-c2ccc(O)c(O)c2)oc2cc(O)ccc12 | 13.2 | . | . | 37.6* | 66.4* | 14.9
CC(=O)Oc1ccc2c(c1)Oc1cc(OC(C)=O)ccc1C21OC(=O)c2ccccc21 | . | -6.2 | -1.9 | 129.0* | 123.8* | 110.3*
CN1CCN(S(=O)(=O)c2ccc(Sc3nnc(-c4cccs4)n3-c3ccccc3)nc2)CC1 | -3.5 | 15.2 | 7.4 | 0.0 | -0.7 | 33.2*
COc1ccc(NC(=O)COC(=O)c2cc(S(=O)(=O)N3CCCC3)ccc2O)cc1 | 10.7 | . | . | 2.4 | 17.6 | 3.4
O=C(C1CCCN(S(=O)(=O)Cc2ccccc2)C1)N1CCC(Cc2ccccc2)CC1 (stereo unspecified) | -1.6 | -0.3 | -5.6 | -7.1 | -5.1 | 25.7*
O=C(O)C1CCN(S(=O)(=O)c2ccc(Cl)s2)CC1 | 0.4 | . | . | 8.0 | 1.1 | 27.1*
Cc1cccc(C)c1NC(=O)C1(C)CN(S(C)(=O)=O)CC(=O)N1C1CC1 (stereo unspecified) | 0.0 | . | . | . | . | .
Cc1ccc2nc(-c3ccc(NC(=O)CSc4nnc(Cc5cccs5)n4C)cc3)sc2c1 | 8.7 | . | . | . | . | .
O=C1CC(=O)N(CCNc2ncc(C(F)(F)F)cc2Cl)C(=O)N1 | 51.4* | 20.3 | -0.7 | 2.4 | -5.4 | 5.2
O=C(O)c1ccc2c(c1)C(=O)/C(=C/c1ccccc1)C2=O | 20.6 | 10.5 | -2.4 | 39.3* | 12.8 | 20.8
O=C(c1ncn(Cc2ccccc2)c1C(=O)N1CCN(c2ccccc2)CC1)N1CCN(c2ccccc2)CC1 | -2.8 | . | . | 4.4 | 5.7 | 5.3
Cc1cccc(C)c1NC(=O)COC(=O)c1cc(S(=O)(=O)Nc2ccc(Cl)cc2)ccc1O | 10.5 | . | . | 11.1 | 10.2 | 29.2*
Cc1noc(C)c1S(=O)(=O)N1CCCc2nc(-c3ccc(Br)cc3)ccc21 | 2.7 | . | . | . | . | .
COc1ccc(C2SCC(=O)N2Cc2ccccc2)cc1 (stereo unspecified) | 3.6 | -12.3 | -7.4 | 6.7 | 0.0 | 9.4
CN1CCCN(C(=O)C2CCN(c3ncnc4c3sc3cccc(F)c34)CC2)CC1 | 7.9 | . | . | . | . | .
COC(=O)C(=NNc1c(C)n(C)n(-c2ccccc2)c1=O)C(=O)OC | 0.1 | -8.6 | -5.9 | -1.2 | -6.7 | 4.4
COc1ccccc1C(=O)OCC(=O)Nc1ccc(OC(F)F)cc1 | -3.2 | -6.3 | 2.5 | -5.7 | 47.6* | -2.1
CC(C)(C)c1ccc(C(=O)NCC(=O)OCC(=O)c2ccc3c(c2)-c2ccccc2C3)cc1 | 12.2 | -2.1 | 4.6 | -15.1 | -9.3 | 13.0
C[C@@H]1COC(=O)[C@H](Cc2ccc(F)cc2)C/C=C\C[C@@H](CC(=O)NCCO)C(=O)N1 | -8.3 | . | . | 5.9 | 1.4 | 32.9*
C=CCSc1nnc2c(n1)OC(c1c(C)[nH]n(-c3ccccc3)c1=O)Nc1ccccc1-2 (stereo unspecified) | 40.9* | -12.0 | -2.4 | 11.4 | -4.7 | 0.1
NS(=O)(=O)c1ccc(NC(=O)COC(=O)c2ccc([N+](=O)[O-])s2)cc1 | 7.3 | 0.8 | 0.4 | 29.9* | 43.3* | 12.4
CCOc1ccc(NC(=O)CN(C)C(=O)c2ccc(OCC3CCCO3)cc2)cc1OCC (stereo unspecified) | -7.9 | -4.6 | 9.2 | 5.7 | 2.6 | 0.6
SMILES | rCAG RNA binder | ZTA counter | EBNA-1 inhibitor | PAFAH1B3 FP inh | PAFAH2 inh | PAFAH1B2 inh
N/C(=C\C(=O)c1cc(Cl)ccc1O)C(Cl)(Cl)Cl | 12.1 | -3.4 | -6.7 | 78.9* | 15.3 | 0.1
CC1=CC(=O)N(c2cccc3c(N4C(=O)C=C(C)C4=O)cccc23)C1=O | 36.0* | . | . | -70.5 | -68.2 | -47.9
CCOC(=O)N1CCN(C(=O)C[C@H]2C(=O)N(Cc3ccc(OC)cc3)C3=CCCCC[C@@]32C(=O)OC)CC1 | -0.1 | . | . | . | . | .
Cc1ccc(C2SCC(=O)N2Cc2ccccc2)cc1 (stereo unspecified) | 1.2 | -3.9 | 9.0 | 5.0 | 5.8 | 28.6*
COc1cccc(N2CCN(C(=O)c3ccccc3SCC(=O)NCc3ccco3)CC2)c1 | 2.7 | 3.7 | . | 3.3 | 3.3 | 4.1
CN(Cc1ccsc1)C(=O)CCc1nnc(CCCc2ccccc2)o1 | -10.5 | -4.2 | 7.9 | 1.6 | -9.9 | 14.2
COC(=O)C1CN(C2CCCC2)CCS(=O)(=O)N1Cc1ccc(C(F)(F)F)cc1 (stereo unspecified) | -2.0 | . | . | . | . | .
CCc1ccc2c(c1)c(N=NC1=NC(=O)CS1)c(O)n2CC | 21.0 | -6.8 | -11.5 | 5.0 | 11.7 | 5.8
C#CCOCCOCCOCCNc1nc(N2CCN(C(=O)CCCCCCCCCCNC(=O)[C@H](CCCCN)n3cc(C[C@@H](C)CC)nn3)CC2)nc(N2CCN(C(=O)CCCCCCCCCCNC(=O)[C@H](CCCN=C(N)N)n3cc(C[C@@H](C)CC)nn3)CC2)n1 | . | 70.1* | 10.4 | -2.4 | -6.9 | -5.3
Cc1ccc(S(=O)(=O)Nc2cc(C)c(O)c(S(=O)(=O)c3ccc(C)cc3)c2)cc1 | 15.2 | -9.3 | 10.7 | 8.1 | 16.9 | 34.0*
CCCc1cc(=O)oc2c3c(cc(OCC(=O)NCc4ccncc4)c12)OC(C)(C)CC3 | -3.4 | -8.8 | 8.7 | 10.2 | 56.5* | 1.2
CC1(C)CC2CC(C)(CN2C(=O)COC(=O)c2cc(Cl)cc(Cl)c2N)C1 (stereo unspecified) | -2.7 | 6.6 | 10.3 | 10.4 | -4.2 | 9.1
Cn1cnnc1SCC(=O)Nc1sc2c(c1C#N)CCCCC2 | 3.2 | 0.9 | -2.7 | 1.4 | 9.3 | 5.3
COc1ccc(NC(=O)COC(=O)C2CCC(C(C)(C)C)CC2)c([N+](=O)[O-])c1 (stereo unspecified) | -3.8 | -4.1 | 3.9 | 10.9 | 6.3 | 4.7
O=C(CSc1nnc(COc2ccc(Cl)cc2)n1Cc1ccco1)Nc1cccc2ccccc12 | 7.0 | . | . | . | . | .
O=C(COC(=O)C12CC3CC(CC(Cl)(C3)C1)C2)Nc1ccc2[nH]c(=O)[nH]c2c1 | 2.3 | -5.2 | . | 4.8 | 7.5 | 28.2*
O=C(COC(=O)c1ccc(O)cc1)Nc1ccc(OC(F)F)cc1 | 0.7 | -3.1 | -6.0 | 4.3 | 76.0* | 0.1
CCOc1ccc(C(=O)N/N=C/c2ccc(-c3ccc(S(=O)(=O)Nc4ncccn4)cc3)o2)cc1 | 56.8* | 6.6 | 5.1 | -6.7 | 7.9 | 3.0
COc1cc2c(cc1OC)C(c1cc(Br)ccc1O)N(C(C)=O)CC2 (stereo unspecified) | -4.0 | -6.4 | -5.9 | 0.3 | 2.5 | -3.0
N/C(=N\OC(=O)c1cccs1)c1ccc(Cl)cc1 | 1.8 | 0.9 | 4.0 | . | . | .
CC(=O)N1[C@H](CO)[C@@H](c2ccccc2)[C@@H]1CN(C(=O)c1ccc(F)cc1)C(C)C | 2.7 | . | . | . | . | .
COC(=O)[C@]12CCCCC=C1N(Cc1ccc(OC)cc1)C(=O)[C@@H]2CC(=O)N1CCC(c2ccccc2)CC1 | 8.0 | . | . | . | . | .
CC1=C(C(=O)Nc2cccc(C(=O)NC3CCCC(C)C3C)c2)SCCO1 (stereo unspecified) | -2.1 | 3.0 | -5.9 | 1.1 | 12.5 | 6.2
CC1=NN(c2ccccc2)C(=O)C1C=Nc1ccc(N(C)C)cc1 (stereo unspecified) | 9.3 | + | 82.3* | . | . | .
O=C(Nc1cccc(-c2csc(Nc3ccc(Cl)cc3)n2)c1)c1cc([N+](=O)[O-])cc(C(F)(F)F)c1 | 20.9 | 5.8 | 4.4 | 49.4* | 52.5* | 39.3*
Cc1ccsc1C(=O)OCC(=O)NC1CCCC(C)C1C (stereo unspecified) | -0.7 | . | . | 6.1 | 85.0* | 4.8
